KCNQ2 enhance: potentiators of rat KCNQ2 potassium channel. Potassium voltage-gated channel subfamily KQT member 2 (Rattus norvegicus), O88943. CHO-K1 KCNQ2, FluxOR thallium flux fluorescence; stronger effect = higher value. B-score at 10 µM. 0.54% of 310,000 active. AID 2239, 2010;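 active means fluorescence ratio B-score at least 3 SD of library B-scores, with initial fluorescence B-score within 3 of them, cut at about 5.3 in these data; same plate scores as AID 2156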;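 further: B-score of peak minus minimum over baseline fluorescence ratio after K+ and Tl+ stimulus; positive B-score means potentiation of KCNQ2 with more thallium influx and brighter signal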
KCNQ2 inh: rat KCNQ2 potassium channel inhibitors, primary screen, cell-based, CHO-K1, FluxOR thallium flux, B-score. Potassium voltage-gated channel subfamily KQT member 2 (Rattus norvegicus), O88943. 20 min; stronger effect = lower value. B-score at 10 µM. 1.1% of 310,000 active. AID 2156, 2009;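 active means fluorescence ratio B-score at most minus 3 library SDs, with starting brightness B-score within 2 library SDs, cut at about -5.5 in these data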
Kir21 confirm: mouse Kir2.1 channel blockers, retest, confirmation, cell-based, FluxOR thallium flux, duplicate. shares compounds with KCNQ2 enhance. Kir2.1-expressing cells, FluxOR thallium flux fluorescence; stronger effect = lower value. Tl flux remaining, % of negative control (stronger effect = lower value), % at 10 µM. 41% of 2,300 active. AID 2032, 2009;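 active means Primary-screen hit whose thallium flux fell at least 3 control SD below untreated wells in both duplicates, with normal baseline fluorescence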
HEK293 Tl flux: alters thallium flux in parental HEK293 cells, Kir2.1 counter-screen | shares compounds with KCNQ2 enhance | FluxOR thallium flux fluorescence; 0% = unstimulated blank wells | FluxOR signal as % of negative control (100 = no effect), % at 10 µM | 19% of 2,300 active | AID 2105;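 active means dye signal at least 3 control SD above or below untreated wells in both duplicates, raw fluorescence within 3, either direction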;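 further: percent is based on the flux ratio of peak minus minimum fluorescence over baseline F0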
CHO-K1 Tl ctr: nonspecific thallium flux increase in parental CHO-K1, confirmation, counter-screen for KCNQ2 potentiator project, cell-based, FluxOR thallium flux, duplicate | parental CHO-K1 cells, FluxOR thallium flux fluorescence; zero = vehicle mean+3SD, 100% = vehicle-minus-blank window | shares compounds with KCNQ2 enhance | AID 2282, 2010 | activity increase over 3SD of controls, % at 10 µM | 43% of 1,200 active;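 active means signal rise of at least 3 SD above the untreated control mean, in both duplicate wells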;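 further: counter screen of KCNQ2 potentiator hits so any rise reflects channel-independent effects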
KCNQ1 pot spec: human KCNQ1 channel potentiation off-target, confirmation, selectivity assay for KCNQ2 potentiator project, cell-based, CHO, FluxOR thallium flux; shares compounds with KCNQ2 enhance; 28% of 1,200 active; activation over 3SD threshold, % at 10 µM; AID 2283, 2010; CHO KCNQ1 stable, FluxOR thallium flux fluorescence; beyond 3SD, as % of vehicle-control signal;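 active means fluorescence ratio rise of at least 3 SD of vehicle wells above their mean, in both replicate wells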
KCNQ2 pot conf: rat KCNQ2 channel potentiators, confirmation, cell-based, CHO, FluxOR thallium flux, duplicate | CHO-KCNQ2 cells, FluxOR thallium flux fluorescence | shares compounds with KCNQ2 enhance | potentiation, less the hit threshold, % at 10 µM | 68% of 1,200 active | AID 2287, 2010;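 active means fluorescence ratio rising 3 SD or more over the vehicle control mean in both replicates, plus primary screen hit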;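 further: peak minus minimum thallium fluorescence divided by baseline after K/Tl stimulus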
Kir21 spec: mouse Kir2.1 channel activation off-target, confirmation, selectivity assay for KCNQ2 potentiator project, cell-based, HEK293, FluxOR thallium flux | AID 2345, 2010 | HEK293 Kir2.1, FluxOR thallium flux fluorescence | shares compounds with KCNQ2 enhance | activity over 3SD threshold, % at 10 µM | 2% of 1,200 active;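 active means fluorescence ratio rise of at least 3 SD above the vehicle-control mean, seen in both replicates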
KCNQ2 W236L pot: potentiators of retigabine-insensitive KCNQ2 W236L, mechanism study for KCNQ2 potentiator project, cell-based, rat KCNQ2 W236L, CHO, automated patch clamp; shares compounds with KCNQ2 enhance; 10% of 940 active; current increase over 3SD of negative controls (%), stronger effect = higher value, % at 25 µM; AID 2558, 2010; automated patch clamp current;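 active means current increase at least 3 SD of the untreated controls above them in both duplicate recordings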
Target sequence (O88943 whole entry W236L, looked up): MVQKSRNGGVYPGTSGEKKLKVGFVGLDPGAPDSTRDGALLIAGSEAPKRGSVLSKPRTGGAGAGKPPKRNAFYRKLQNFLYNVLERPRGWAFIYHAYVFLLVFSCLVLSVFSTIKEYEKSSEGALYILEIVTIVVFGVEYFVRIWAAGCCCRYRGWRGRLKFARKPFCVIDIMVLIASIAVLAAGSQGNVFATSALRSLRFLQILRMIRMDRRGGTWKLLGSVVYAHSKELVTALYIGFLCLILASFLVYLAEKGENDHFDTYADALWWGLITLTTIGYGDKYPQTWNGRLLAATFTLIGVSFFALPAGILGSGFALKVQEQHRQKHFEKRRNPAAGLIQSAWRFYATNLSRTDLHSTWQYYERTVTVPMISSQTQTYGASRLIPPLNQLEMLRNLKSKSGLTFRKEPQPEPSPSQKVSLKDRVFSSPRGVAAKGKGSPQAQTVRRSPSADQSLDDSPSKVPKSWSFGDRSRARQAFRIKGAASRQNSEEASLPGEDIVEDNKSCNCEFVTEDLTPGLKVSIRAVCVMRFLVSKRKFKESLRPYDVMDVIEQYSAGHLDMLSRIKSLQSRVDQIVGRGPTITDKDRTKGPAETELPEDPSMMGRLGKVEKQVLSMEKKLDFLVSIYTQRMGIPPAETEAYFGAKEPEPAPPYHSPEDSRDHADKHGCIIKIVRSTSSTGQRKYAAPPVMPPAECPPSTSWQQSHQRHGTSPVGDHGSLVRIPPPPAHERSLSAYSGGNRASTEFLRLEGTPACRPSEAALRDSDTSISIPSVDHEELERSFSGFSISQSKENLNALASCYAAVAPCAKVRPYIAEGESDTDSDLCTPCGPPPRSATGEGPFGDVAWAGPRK
Each line names hits and unclear results; the compound was inactive in the other large screens (follow-up assays come after a bar, where shown). Compounds with a hit are over-represented: about 1.6% of the library has one in this group of screens.

O=C(c1ccccc1F)N1CCN(c2cnn(-c3cccc(Cl)c3)c(=O)c2Cl)CC1	none
CC1CC2(CCCCC2)Nc2ccc3ccccc3c21 (stereo not given)	none (no result: KCNQ2 enhance)
COc1cccc(NC(=O)c2csc3c2CCCC3)c1	KCNQ2 enhance 8.04 | Kir21 confirm inactive | HEK293 Tl flux inactive | CHO-K1 Tl ctr inactive | KCNQ1 pot spec inactive | KCNQ2 pot conf 1.2 | Kir21 spec inactive | KCNQ2 W236L pot inactive
COc1ccc(NC(=O)CN(C)C(=O)c2cc(-c3ccccc3)nc3ccccc23)cc1	none (no result: KCNQ2 enhance)
Cc1cc2ccccc2nc1SCC(=O)NC1CCCCC1	KCNQ2 enhance 11 | Kir21 confirm inactive | HEK293 Tl flux inactive | CHO-K1 Tl ctr inactive | KCNQ1 pot spec inactive | KCNQ2 pot conf 11 | Kir21 spec inactive | KCNQ2 W236L pot inactive
O=C(CCc1nnc(C2CCCCC2)o1)NCCCOc1cccnc1	none
CCc1nnc(SCC(=O)Nc2ccccc2)n1CC1CCCO1 (stereo not given)	none
CCOc1cc(CNCCO)cc(Br)c1OCc1ccccc1	none (no result: KCNQ2 enhance) | Kir21 confirm inactive | HEK293 Tl flux inactive
O=C(CN1CCC(Cc2ccccc2)CC1)NCCc1ccc(F)cc1	KCNQ2 enhance 16 | CHO-K1 Tl ctr 69 | KCNQ1 pot spec inactive | KCNQ2 pot conf 56 | Kir21 spec inactive | KCNQ2 W236L pot inactive
COc1cccc(NC(=O)c2cccc(C(=O)Nc3cccc(OC)c3)c2)c1	none
Cc1ccc(-c2nc3cnccn3c2Nc2ccc3c(c2)OCO3)cc1	none (no result: KCNQ2 enhance)
CCCCCCCn1c(=N)n(CC(O)c2ccco2)c2ccccc21 (stereo not given)	none | Kir21 confirm 45.0% | HEK293 Tl flux inactive
Cc1ccc(C(=O)NNC(=S)NC(=O)c2ccccc2)cc1	none | Kir21 confirm inactive | HEK293 Tl flux inactive
Cc1ccc(S(=O)(=O)CCC(=O)c2cccc([N+](=O)[O-])c2)cc1	KCNQ2 inh -13 | Kir21 confirm 51% | HEK293 Tl flux 58%
CCCCOC(=S)NC(=O)c1sc2ccccc2c1Cl	KCNQ2 enhance 17 | Kir21 confirm inactive | HEK293 Tl flux 446% | CHO-K1 Tl ctr inactive | KCNQ1 pot spec 47 | KCNQ2 pot conf 83 | Kir21 spec inactive | KCNQ2 W236L pot inactive
Cc1ccccc1Cn1c(=N)n(CC(O)c2ccco2)c2ccccc21 (stereo not given)	none (no result: KCNQ2 enhance) | Kir21 confirm 63.5% | HEK293 Tl flux inactive
CCOC(=O)C(NS(=O)(=O)c1ccc(Br)cc1)C(C)C (stereo not given)	none | Kir21 confirm 42.5% | HEK293 Tl flux inactive
CCNCc1cc(Cl)c(OCc2ccccc2)c(OCC)c1	none (no result: KCNQ2 enhance) | Kir21 confirm 42% | HEK293 Tl flux inactive
CSc1ncc(Cl)c(C(=O)Nc2nnc(SC/C=C/c3ccccc3)s2)n1	KCNQ2 enhance 5.5 | Kir21 confirm inactive | HEK293 Tl flux inactive | CHO-K1 Tl ctr 6.5 | KCNQ1 pot spec inactive | KCNQ2 pot conf inactive | Kir21 spec inactive | KCNQ2 W236L pot inactive
CCOC(=O)Nc1c(O)ccc2oc(C)c(-c3ccccc3)c12	none | Kir21 confirm 28% | HEK293 Tl flux inactive
CC(=O)c1c(N2CCCC2)[nH]c(-c2ccccc2)nc1=S	none
CC1c2cc3c(cc2CCN1C(=O)c1cccc(Cl)c1)OCCCO3 (stereo not given)	none (no result: KCNQ2 enhance)
Cc1cc(C)cc(NC(=O)C2CC3CCC2C3)c1 (stereo not given)	none
CC(=O)Nc1cc2nc(C)n(Cc3ccccc3)c2nc1C	none (no result: KCNQ2 enhance)
COc1ccc(S(=O)(=O)N2CCOC2CNC(=O)C(=O)NCc2cccnc2)cc1C (stereo not given)	none (no result: KCNQ2 enhance)
O=C(CSc1nnc(CNC(=O)c2c(F)cccc2F)o1)NCc1ccccc1Cl	none (no result: KCNQ2 enhance)
O=c1c2ccc(Cl)cc2nc(-c2cccc(C(F)(F)F)c2)n1O	KCNQ2 enhance 18 | Kir21 confirm inactive | HEK293 Tl flux 498.0% | CHO-K1 Tl ctr inactive | KCNQ1 pot spec inactive | KCNQ2 pot conf 65.7 | Kir21 spec 4.2 | KCNQ2 W236L pot inactive
CCOC(=O)C1=C(c2ccccc2)NC(=O)NC1c1ccc(OC)c(OC)c1 (stereo not given)	none (no result: KCNQ2 enhance)
CCOc1cc(/C=N/O)ccc1OS(=O)(=O)c1ccc(C)cc1	none | Kir21 confirm 48.5% | HEK293 Tl flux inactive
CC(C)CC(=O)Nc1ccc(Nc2ccccc2)cc1	none
COc1cccc(OC)c1OCCOc1ccccc1OC(C)C	none (no result: KCNQ2 enhance) | Kir21 confirm 41% | HEK293 Tl flux inactive
CCCCCCn1c(C(C)NC(=O)c2ccco2)nc2ccccc21 (stereo not given)	KCNQ2 inh -6.2 | Kir21 confirm 54% | HEK293 Tl flux inactive
CCOc1ccc(S(=O)(=O)N2CCC(C(=O)NCc3ccccn3)CC2)cc1C	none (no result: KCNQ2 enhance)
CC(=O)Nc1ccc(CN2CCCC(C(=O)c3cccc(C(F)(F)F)c3)C2)cc1 (stereo not given)	none (no result: KCNQ2 enhance)
Cc1ccc(-c2nnc(SCC(=O)Nc3ccccc3N3CCOCC3)o2)cc1	none (no result: KCNQ2 enhance)
O=C(O)CCn1cc(C(=O)O)c(-c2ccccc2)n1	none (no result: KCNQ2 enhance)
S=C1NC2=C(CCC/C2=C\c2ccccc2)C(c2ccccc2)N1 (stereo not given)	none
CC1(C)Nc2ccc(O)cc2-c2c1ssc2=S	none (no result: KCNQ2 enhance) | Kir21 confirm 40.0% | HEK293 Tl flux inactive
Cc1ccc(C(=O)CSC2=C(C#N)C(c3ccco3)C3=C(CC(C)(C)CC3=O)N2)cc1 (stereo not given)	none
CC(=O)Nc1ccc(NC(=O)CSc2nnc(NC(=O)C3CC(=O)N(c4ccc(F)cc4)C3)s2)cc1 (stereo not given)	none (no result: KCNQ2 enhance)
O=C(Nc1ccccc1)N1CCc2c([nH]c3ccccc23)C1C(F)(F)F (stereo not given)	none (no result: KCNQ2 enhance)
O=C(NNC(=O)c1ccccc1O)c1cccc(Br)c1	none (no result: KCNQ2 enhance)
O=S(=O)(c1ccc(Cl)c(NC(=S)Nc2ccccc2N2CCOCC2)c1)N1CCOCC1	none

Screening data (PubChem)
